Compound activity from PubChem BioAssay.
A1 inh: inhibitors of A1 | MEF A1-2A-BIM cells, caspase-Glo luminescence, 3 h; percent of clofoctol signal, DMSO as zero | caspase activation, % (test concentration not listed) | 21,000 tested, 0.51% active;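 active means most replicate scores above 10, or exactly half above 10 with mean activity above 10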;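 further: effector caspase 3 and 7 activity cleaving a DEVD luciferin substrate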
BJeLR viab HTS: compounds reducing viability of BJeLR cells | viability loss activity score, % (no concentration beside the values) | 30,000 tested, 0.64% active | BJeLR fibroblasts viability, CellTiterGlo ATP luminescence, 48 h; HRASV12, hTERT and SV40 LT/ST transformed | AID 2275; in the data active means viability loss activity score above about 50%;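 further: higher score means fewer live cells and less ATP luminescence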
Numbers without * were called inactive. Compounds with a hit are over-represented: about 0.89% of the library has one in this group of screens.

O=c1cc(N2CCOCC2)oc2c1ccc1ccccc12 was read as A1 inh 2 and BJeLR viab HTS 4.
For O=C(NCc1cccnc1)/C(=C\c1ccc(Br)cc1)S(=O)(=O)c1ccccc1 the results were A1 inh 1 and BJeLR viab HTS 7.
CC12CC3(C)CC(C)(C1)CC(CN=Cc1ccc(O)cc1)(C2)C3 was read as A1 inh 13* and BJeLR viab HTS 3.
Screening CCc1ccc(CNC(=S)Nc2ccc3nc(N4CCCC4)cc(C)c3c2)cc1 returned BJeLR viab HTS 1.
Screening O=C1CC(c2ccccc2)OC12CCCCC2 (stereo not given) returned A1 inh 0 and BJeLR viab HTS 0.
For CC(C)c1ccc2c(c1)CCC1[C@](C)(C(=O)O)CCC[C@]21C (stereo not given in full) the results were A1 inh 0 and BJeLR viab HTS 2.
Cc1cccc(Cn2c(=O)n(Cc3ccccc3)c(=O)c3c(C)c(C)sc32)c1 was read as BJeLR viab HTS -1.
CCCC(=O)N1CCc2cc(OC)c(OC)cc2C1COc1ccc(OC)cc1 (stereo not given) was read as A1 inh 0 and BJeLR viab HTS 3.
`FC(F)(F)c1[nH]nc(-c2ccccc2)c1C12CC3CC(CC(C3)C1)C2` gave A1 inh 11* and BJeLR viab HTS 5.
`Cc1ccc(Nc2nc(-c3ccc(S(=O)(=O)N4CCCC4)cc3)cs2)cc1` gave A1 inh 1 and BJeLR viab HTS 5.
`Fc1ccc(-n2c(C34CC5CC(CC(C5)C3)C4)n[nH]c2=S)cc1` gave BJeLR viab HTS -6.
`CCCCc1c(C)c(C#N)c2[nH]c3ccccc3n2c1=O` gave A1 inh -1 and BJeLR viab HTS 12.
Screening C=CCN(c1ccccc1)C(C(=O)Nc1ccc2c(c1)OCCO2)c1ccccc1 (stereo not given) returned BJeLR viab HTS 4.
Screening COc1ccc(NC(=O)C2CCCN(S(=O)(=O)c3ccc4c(c3)oc(=O)n4C)C2)cc1Cl (stereo not given) returned BJeLR viab HTS -4.
O=C(Nc1ccc([N+](=O)[O-])cc1Cl)c1cc(Cl)ccc1O was read as A1 inh -7 and BJeLR viab HTS 99*.
O=C(NCc1cccnc1)c1ccc(/C=C2\Sc3ccccc3N(Cc3ccccc3F)C2=O)cc1 was read as BJeLR viab HTS 123*.
Cc1ccc(S(=O)(=O)/C(C#N)=C/C2=Cc3ccccc3OC2)cc1 was read as A1 inh 0 and BJeLR viab HTS -2.
For COc1ccc(/C=c2/[nH]/c(=C\C(=O)c3ccccc3)c(=O)[nH]c2=O)cc1OC the results were A1 inh 7 and BJeLR viab HTS 4.
CSc1c(-c2ccc(Cl)cc2)[nH]c2ccccc12 was read as A1 inh 14* and BJeLR viab HTS 2.
`CCc1ccc(Oc2coc3cc(OC(C)C(=O)OC(C)C)ccc3c2=O)cc1` (stereo not given) gave BJeLR viab HTS 3.
`Cc1c(C(=O)NC(C)C)oc2ccc(S(=O)(=O)N3CCCC3)cc12` gave BJeLR viab HTS 4.
COc1ccc(C(=O)Nc2ccc(-c3cn4ccccc4n3)cc2)cc1 was read as A1 inh 31* and BJeLR viab HTS 8.
For CC(=O)Nc1ccc(OCC(O)CNC(C)C)cc1 (stereo not given) the results were A1 inh 0 and BJeLR viab HTS 4.
COC(=O)Nc1nc2ccc(-c3n[nH]c(=O)c4ccccc34)cc2[nH]1 was read as A1 inh 0 and BJeLR viab HTS 17.
CC1OC(OC2C(C(=O)O)OC(O[C@H]3CC[C@@]4(C)C(CC[C@]5(C)C4CC=C4C6CC(C)(C)CC[C@]6(C(=O)OC6OC(CO)C(O)C(O)C6O)CC[C@]45C)C3(C)C)C(O)C2O)C(OC2OCC(O)C(O)C2O)C(O)C1O (stereo not given in full) was read as A1 inh 0 and BJeLR viab HTS -2.
Screening CC(=O)Nc1c(O)[nH]c2ccc(C)cc12 returned BJeLR viab HTS 0.
CN(C)CCCn1cc(C2=C(c3c[nH]c4ccccc34)C(=O)NC2=O)c2ccccc21 was read as A1 inh 6 and BJeLR viab HTS 2.
`COc1cc([C@@H]2c3cc4c(cc3[C@@H](OC3OC5COC(C)OC5C(O)C3O)[C@H]3COC(=O)[C@H]23)OCO4)cc(OC)c1O` (stereo not given in full) gave A1 inh 1 and BJeLR viab HTS 52*.
COc1ccc(OC)c2[nH]c(=O)c(CCNC(=O)/C=C\c3ccc4c(c3)OCO4)cc12 was read as BJeLR viab HTS 4.
For c1ccc2[nH]c(-c3nc4ccccc4s3)nc2c1 the results were A1 inh -7 and BJeLR viab HTS 101*.
For CCCN1C/C(=C/c2ccc(OC)cc2)C(=O)/C(=C/c2ccc(OC)cc2)C1 the results were BJeLR viab HTS 70*.
`COC(=O)c1[nH]c2c(c1C)C(=O)CC(c1ccccc1)C2` (stereo not given) gave BJeLR viab HTS 60*.
For CCOC(=O)c1ccc(NC(=O)CCC(C)C(=O)O)cc1 (stereo not given) the results were A1 inh 0 and BJeLR viab HTS 1.
`CCSc1nc2sc3c(c2c2n[nH]c(=S)n12)CCCC3` gave BJeLR viab HTS -7.
Screening CC(C)(C)C(=O)Nc1ccc2c(c1)C(=O)C(=O)c1ccccc1-2 returned A1 inh -2 and BJeLR viab HTS 132*.
Screening CS(=NC(=O)Nc1ccc(Cl)cc1)c1sc(Cl)c2c1C(=O)CCC2 (stereo not given) returned A1 inh -1 and BJeLR viab HTS -9.
CCc1ccc(NC2SC(=O)N(c3ccccc3)C2=O)cc1 (stereo not given) was read as BJeLR viab HTS 1.
For Cc1cc(C)c(C#N)c(SCc2ccccc2)n1 the results were A1 inh 0 and BJeLR viab HTS -10.
`N#CCSc1nc2ccccc2c(=O)n1CCCC(=O)NCc1ccco1` gave A1 inh -1 and BJeLR viab HTS -4.
For C=CCn1c(=S)sc2c(Sc3nnc(-c4ccco4)o3)ncnc21 the results were A1 inh inconclusive and BJeLR viab HTS 63*.
`O=c1oc(Cl)c(Cl)c2ccccc12` gave A1 inh 5 and BJeLR viab HTS 55*.
Screening CCCCc1ccc2nc(NC(=O)OC)[nH]c2c1 returned A1 inh -2 and BJeLR viab HTS 66*.
COc1ccc(C2C3CCc4ccccc4C3=NN2CCOC(=O)C2CC2)cc1 (stereo not given) was read as BJeLR viab HTS 4.
For CCCCNc1c(C(=O)OCC)c(C)nc2c1cnn2CC the results were A1 inh -1 and BJeLR viab HTS 80*.
`Cc1cc(Oc2nc3cc(Cl)ccc3s2)c2cc(Cl)ccc2n1` gave A1 inh 0 and BJeLR viab HTS -4.
C[C@@H]1O[C@@H](O[C@H]2CC[C@@]3(C)C(CC[C@]4(C)C3CC=C3C5CC(C)(C)CC[C@]5(C(=O)O[C@@H]5O[C@H](CO)[C@@H](O)[C@H](O)[C@H]5O)CC[C@]34C(=O)O)C2(C)C)[C@H](O)[C@H](O)[C@H]1O (stereo not given in full) was read as A1 inh 0 and BJeLR viab HTS 1.
For C=C1C(C2(C)C=CC(=O)C(C)(C)C2CC(=O)OC)CC[C@@]2(C)[C@H](c3ccoc3)OC(=O)C3OC132 (stereo not given in full) the results were A1 inh 0 and BJeLR viab HTS 91*.
